The values that follow come from PubChem BioAssay AID2557 (NMMLSC, 2010).

Structures are written as SMILES. Several values for one entry are separate records, joined by “and”; a condition that tells them apart may be missing. Identical values can stand only once. Screen size: about 330,000 compounds; about 650 (0.2%) were called active. No stated cut-off is given here; in the data, active means inhibition above about 50%; inactive means the rest. The sample as a whole holds a higher share of actives than the screen did.

For the test, the target named is Integrin alpha-4 (Homo sapiens) (UniProt P13612). Put plainly: VLA-4 integrin binding inhibitors – MLPCN library, flow cytometry, VLA-4 expressing cells, VLA-4 allosteric modulator project, primary screen (AID 2557). To be noted: ligand binding flow cytometry, stronger effect = higher value, about 7 µM as worked out from the volumes in the protocol. Background: A flow cytometer gives signals particle by particle.
Sequence of Integrin alpha-4 (Homo sapiens) (P13612 whole entry, looked up): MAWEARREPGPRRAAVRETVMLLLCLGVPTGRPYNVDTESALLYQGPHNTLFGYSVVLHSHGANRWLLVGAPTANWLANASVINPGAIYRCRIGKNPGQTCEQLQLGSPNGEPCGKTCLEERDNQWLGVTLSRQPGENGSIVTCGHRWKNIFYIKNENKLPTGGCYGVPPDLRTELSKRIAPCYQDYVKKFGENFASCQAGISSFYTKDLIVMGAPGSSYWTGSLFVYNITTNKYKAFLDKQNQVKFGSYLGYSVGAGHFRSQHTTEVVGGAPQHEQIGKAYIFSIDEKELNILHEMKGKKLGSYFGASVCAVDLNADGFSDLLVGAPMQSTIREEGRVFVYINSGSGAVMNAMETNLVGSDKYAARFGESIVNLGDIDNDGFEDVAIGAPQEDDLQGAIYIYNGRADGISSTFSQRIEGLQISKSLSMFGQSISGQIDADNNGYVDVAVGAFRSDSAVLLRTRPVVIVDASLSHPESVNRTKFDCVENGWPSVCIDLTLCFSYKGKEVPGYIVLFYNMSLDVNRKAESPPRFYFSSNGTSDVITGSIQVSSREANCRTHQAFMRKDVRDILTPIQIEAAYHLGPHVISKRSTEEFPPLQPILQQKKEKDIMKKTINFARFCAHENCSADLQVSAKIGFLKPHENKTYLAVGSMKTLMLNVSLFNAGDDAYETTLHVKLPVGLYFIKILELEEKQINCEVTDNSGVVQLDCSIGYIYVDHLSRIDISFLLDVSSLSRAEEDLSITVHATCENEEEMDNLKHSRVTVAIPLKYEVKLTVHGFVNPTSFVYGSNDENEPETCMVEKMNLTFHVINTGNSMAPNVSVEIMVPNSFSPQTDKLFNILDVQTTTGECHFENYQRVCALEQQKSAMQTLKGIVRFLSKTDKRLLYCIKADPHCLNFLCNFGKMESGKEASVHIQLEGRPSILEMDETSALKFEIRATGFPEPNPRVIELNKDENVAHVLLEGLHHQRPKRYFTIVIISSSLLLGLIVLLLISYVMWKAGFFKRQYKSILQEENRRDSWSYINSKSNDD
In the case of `Cn1c(O)c(C(=Nc2ccc(F)cc2)c2ccccc2)c(=O)n(C)c1=O`, the inhibition is 5.63% (inactive).
As for `C=CCN1C(=O)C2(C(C(=O)OCC)=C(N)Oc3c2c(=O)oc2ccccc32)c2ccccc21` (stereo not given), the figure is 59.3% (active); as for `CCc1nnc(NS(=O)(=O)c2ccc(N=Cc3c(O)n(-c4ccccc4)c(=O)[nH]c3=O)cc2)s1`, -0.39% (inactive).
Consider `CN(C)C(=O)Oc1cc(OC(=O)N(C)C)cc(C(O)CNC(C)(C)C)c1` (stereo not given), for which the inhibition is -22.5% (inactive) and -5.62% (inactive).
Take `CCOC(=O)CC1=C(C(=O)OCC)C2(C(=O)N1)C(C(=O)OC)=C(N)Oc1ccccc12` (stereo not given): the inhibition is -7.95% (inactive).
As for `C=CCn1c(O)c(/C=N/N2CCOCC2)c(=O)[nH]c1=S`, the figure is 7.33% (inactive); as for `CCOC(=O)C1=C(C)OC(N)=C(C(=O)OC)C12C(=O)Nc1ccc(Br)cc12` (stereo not given), 15.8% (inactive).
On to `O=c1c2ccccc2nc(-c2ccc(Cl)cc2Cl)n1-c1ccncc1`, for which the inhibition is 62.6% (active).
As for `Cc1nc2ccccc2c(=O)n1-c1ccc(Cl)cc1Cl`, the figure is 24.4% (inactive).
As to `COc1ccc(-n2c(-c3ccccc3)nc3ccccc3c2=O)cc1`, the inhibition is -3.5% (inactive).

One may read the inhibition as the change of the read-out against control, counted positive when it falls.
